Source: PubChem
Sampled rows, rich in hits. Any-hit rate of the full collection: about 1.5%.
DYRK1A inh: inhibitors of rat Dyrk1A kinase; Q63470; ADP-Glo luminescence, NFATc1 peptide; inhibition, % at 12.5 µM; 310,000 compounds, 0.43% hits; AID 504441; in the data active means inhibition above about 50%
STK33 kinase inh: blocks human STK33 kinase activity; 320,000 compounds, 0.073% hits; Q9BYT3; purified STK33, MBP phosphorylation, ADP-Glo luminescence; inhibition, % at 10 µM; AID 2661;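 active means inhibition at or above 25%, using the most active replicate where run in duplicate; inactive means inhibition below 25%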
PP5 inh: inhibitors of human protein phosphatase 5 (PP5). 320,000 compounds, 0.18% hits. inhibition, % at 6.7 µM. purified PP5c, OMFP substrate fluorescence;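 active means inhibition above the campaign's mean inhibition across all tested compounds plus 3 SD, cut at about 9.5% in these data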
PP1 inh: counter-screen for PP5 inhibitors: inhibitors of human PP1-alpha | P62136 | purified PP1alpha, OMFP fluorescence | inhibition, % at 6.7 µM | 320,000 compounds, 0.9% hits;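 active means inhibition above the mean inhibition of all tested compounds plus 3 SD, computed separately for each screening campaign, cut at about 15% in these data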
Target sequence (P62136 whole entry, looked up): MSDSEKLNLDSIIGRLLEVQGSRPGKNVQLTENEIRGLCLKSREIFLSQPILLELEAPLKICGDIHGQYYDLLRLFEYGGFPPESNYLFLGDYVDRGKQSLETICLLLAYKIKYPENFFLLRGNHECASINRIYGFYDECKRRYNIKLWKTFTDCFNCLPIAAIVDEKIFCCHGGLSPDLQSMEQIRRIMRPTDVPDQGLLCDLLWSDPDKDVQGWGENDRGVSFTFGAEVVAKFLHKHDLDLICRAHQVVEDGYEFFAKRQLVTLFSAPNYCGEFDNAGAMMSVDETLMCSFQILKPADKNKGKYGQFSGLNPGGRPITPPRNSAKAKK
HIF activator: HIF pathway transcriptional activation | U2OS HRE-luciferase reporter, luminescence; normalized: DMSO 0%, desferrioxamine 100% | activation, % at 7.5 µM (by protocol) | 300,000 compounds, 0.32% hits | AID 1910;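 active means mean activation of at least 10% of the iron chelator positive control signal, with at least half of replicates also reaching 10%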
Of the large screens only hits and unclear results are named; the others gave an inactive call; ! = a repeat was not active.

COc1ccc2nc(C)cc(SCC(=O)N/N=C/c3ccccc3)c2c1	none
Cn1c(SCC(=O)Nc2ccccc2)nnc1-c1ccc(NC(=O)CCc2ccccc2)cc1	HIF activator 26
O=C(N=Nc1c(O)[nH]c2ccccc12)c1cc(NS(=O)(=O)c2cccs2)cc(NS(=O)(=O)c2cccs2)c1	PP1 inh 16
COc1cccc(Nc2ccc(C(=O)O)cc2[N+](=O)[O-])c1	none
Cc1cc(C)cc(NC(N)=S)c1	none
CN(CC(=O)Nc1ccc(F)cc1)C(=O)C1CC(=O)N(Cc2ccccc2)C1 (stereo not drawn)	none
O=C(O)c1ccc(CSc2nc(-c3ccc(Cl)cc3)cc(C(F)(F)F)n2)cc1	PP1 inh 17 (no result: HIF activator)
C#CCOCCOCCOCCNc1nc(N2CCN(C(=O)CCCCCCCCCCNC(=O)[C@H](CCCN=C(N)N)n3cc(C[C@@H](C)CC)nn3)CC2)nc(N2CCN(C(=O)CCCCCCCCCCNC(=O)[C@@H]([C@H](C)CC)n3cc(CCCCCN)nn3)CC2)n1	STK33 kinase inh 27, PP1 inh 71 (no result: DYRK1A inh, HIF activator)
CCOC(=O)C1=C(CSc2nc3c(cc2C#N)CN(C)CC3)OC(N)=C(C#N)C1c1ccc(F)cc1 (stereo not drawn)	PP1 inh 16
CC(NC(=O)C12CC3CC(CC(O)(C3)C1)C2)c1ccc(Cl)cc1Cl (stereo not drawn)	HIF activator 16
O=C(NC(=S)NNC(=O)[C@H]1C[C@@H]1c1ccccc1)c1ccc(F)cc1	none
Cc1nc(NC(=O)CN2CCC(O)(c3ccc(F)cc3)CC2)sc1C	none
CCn1c(C)nc2cc(C(=O)N/N=C/c3cccc(O)c3O)ccc21	HIF activator 43
CC(C)(C)c1ccc(S(=O)(=O)N2CCN(CC(O)CN3CCOCC3)CC2)cc1 (stereo not drawn)	none (no result: PP5 inh, PP1 inh, HIF activator)
COc1cccc(/C=N/NC(=O)c2c(C)nc3ccc(Cl)cn23)c1O	HIF activator 86
CCOc1ccc(-c2ccc(SC)nn2)cc1	DYRK1A inh 56, STK33 kinase inh 31
CC1=CC(C)[C@H](/C=N/n2c(=O)[nH]c3c([nH]c4ccc(C)cc43)c2=O)C(C)C1 (stereo partly drawn)	none
Cn1c(=O)n(CC(=O)O)c(=O)c2c1nc1n2CCCN1Cc1ccccc1	none
O=C(CSc1nc(C2CC2)nc2ccccc12)Nc1ccccc1	none
Cc1cc(NC(=O)CSc2c[nH]c3ccccc23)no1	none (no result: DYRK1A inh)
CC1CCCCN1C(=O)CN1C(=O)CSc2ccc(S(=O)(=O)N3CCOCC3)cc21 (stereo not drawn)	none (no result: DYRK1A inh)
Nc1ccc(N(c2ccccc2)c2ccc(N)cc2)cc1	PP1 inh 17
C=CCNc1nc(-c2ccccn2)nnc1-c1ccccc1	HIF activator 110
C=CCOc1cccc(C2C(C(=O)c3ccc(C)o3)=C(O)C(=O)N2Cc2ccncc2)c1 (stereo not drawn)	none
O=C(NCc1nc2ccccc2[nH]1)c1ccccc1F	none (no result: DYRK1A inh)
COc1ccc(/C=C(\C#N)c2nc3ccccc3[nH]2)cc1O	HIF activator 13 (no result: STK33 kinase inh, PP5 inh, PP1 inh)
COc1ccc(/C=N/NC(=O)c2ccccc2O)cc1CSc1ccccn1	HIF activator 197
O=C(CCCOc1ccc(Cl)cc1Cl)N/N=C/c1ccccc1O	HIF activator 11
C#CCOCCOCCOCCNc1nc(N2CCN(C(=O)CCCCCCCCCCNC(=O)[C@H]([C@@H](C)CC)n3cc(CCCCN=C(N)N)nn3)CC2)nc(N2CCN(C(=O)CCCCCCCCCCNC(=O)[C@H](CCCN=C(N)N)n3cc(C[C@@H](C)CC)nn3)CC2)n1	STK33 kinase inh 31, PP5 inh 9.8, PP1 inh 68 (no result: DYRK1A inh, HIF activator)
CC/C(=C(\c1ccccc1)c1ccc(OCCN(C)C)cc1)c1ccccc1	PP1 inh 17!
C#CCn1c(=NC(=O)c2ccc(S(=O)(=O)N3CCCc4ccccc43)cc2)sc2cc(S(N)(=O)=O)ccc21	PP1 inh 16
OC(COc1ccc(F)cc1Cl)CN1CCC(Cc2ccccc2)CC1 (stereo not drawn)	DYRK1A inh 51
COc1ccccc1C(=O)C1CCCN(C(=O)c2cccc(Cn3cccn3)c2)C1 (stereo not drawn)	none
Cc1ccc(-c2nn(-c3ccccc3)cc2C2CC(c3ccccc3)=NN2C(=O)CCC(=O)O)cc1 (stereo not drawn)	PP1 inh 17
C/C(=N\NC(=O)c1nnn(-c2nonc2N)c1CN(C)c1ccccc1)c1ccc(O)cc1	none
O=C(Cn1nnc(-c2ccccc2)n1)NCc1ccco1	none
Cc1cc(C(=O)CN2C(=O)C(=O)N(Cc3ccco3)C2=O)c(C)n1CCc1ccccc1	none (no result: HIF activator)
COc1cc(/C=C2/SC(=S)N(Cc3ccccc3)C2=O)cc(Cl)c1O	none
CN(CC(=O)Nc1sc2c(c1C#N)CCCCC2)Cc1nc2ccccc2c(=O)[nH]1	PP1 inh 15
CCOC(=O)c1c(S(=O)(=O)N2CCCCCC2)c(C)n(C)c1C	none
COc1cc(/C=N/n2nnnc2Nc2ccccc2)cc(OC)c1OC	none
CCOc1ccc(C(=O)Nc2nnc(S(=O)(=O)N(C)Cc3ccco3)s2)cc1	PP1 inh 17
O=C(NCCCN1CCOCC1)c1cccc(NS(=O)(=O)c2ccc(Br)cc2)c1	none (no result: HIF activator)
COc1ccc(-c2c[n+](CC(=O)c3ccccc3)c3n2CCCCC3)cc1	none
CCc1ccccc1OCC(=O)OCC(=O)Nc1cc(C)on1	PP1 inh 17 (no result: HIF activator)
CSc1nnc(-c2ccc(NC(=O)CCc3ccccc3)cc2)n1C	none
CCOCCc1nnc(NC(=O)C2CCN(C(=O)c3ccco3)CC2)s1	none
O=C(/C=C/c1ccc2c(c1)OCO2)Nc1cccnc1	HIF activator 11
Nn1c(SCC(=O)NC(=O)Nc2ccc3c(c2)OCCO3)nnc1C1CC1	none
CC12CCC(c3c(C(=O)O)nn(-c4ccccc4)c31)C2(C)C (stereo not drawn)	PP1 inh 17
CSCc1nnc(NC(=O)c2ccc(S(=O)(=O)N(CC(C)C)CC(C)C)cc2)o1	none (no result: DYRK1A inh, STK33 kinase inh, PP5 inh, PP1 inh)
CN(C)c1ccc(CCc2ccc(N)cc2)cc1	none
CC(C)(C)OC(=O)C[C@@H]1C/C=C\C[C@H](CC(=O)NCCO)C(=O)NC[C@H](c2ccccc2)OC1=O	none (no result: PP5 inh, PP1 inh, HIF activator)
COc1ccc(CCn2c(C3CCCCC3)nc3c(c(=O)c4ccccc4n3C)c2=O)cc1	PP1 inh 16 (no result: DYRK1A inh)
O=C(NCc1nc2ccccc2[nH]1)c1c(F)c(F)c(F)c(F)c1F	HIF activator 74 (no result: DYRK1A inh)
CCn1c(C)nc2cc(C(=O)N/N=C/c3ccccc3)ccc21	none
Cc1cc(C(=O)CN2C(=O)C(=O)N(Cc3ccco3)C2=O)c(C)n1CCc1ccc(F)cc1	PP1 inh 17 (no result: HIF activator)
COc1ccccc1C(=O)Nc1ccc(-c2nnn(CC(=O)NCc3ccco3)n2)cc1	PP1 inh 16
CSc1nnc(N2C(=O)C(O)=C(C(=O)c3ccco3)C2c2ccccc2)s1 (stereo not drawn)	none
Cc1cc(C)cc(NC(=O)C(c2ccccc2)N2CCN(CC(=O)NC3CC3)CC2)c1 (stereo not drawn)	none (no result: HIF activator)
COc1ccccc1NC(=O)Nc1ncccc1C	STK33 kinase inh 30
CCOc1ccc(S(=O)(=O)NCCC(=O)Nc2cccc(C(=O)OC)c2)cc1	none
NNc1nc2c(F)cc(F)cc2s1	none
CC1CCN(c2nc(Cl)nc(Nc3ccc([N+](=O)[O-])cc3)n2)CC1	none
CCN(CC)CCNC(=O)c1ccc(N2CCCCC2)c(NS(=O)(=O)c2ccc(C)cc2)c1	none
CN(C(=O)c1cc(-c2ccccc2)on1)C1CCCCC1	none
O=C(/C=C/c1ccccc1)c1cc(Br)ccc(=O)c1O	PP1 inh 17
CC1CC(C)CN(S(=O)(=O)c2ccc3c(c2)oc(=O)n3CC(=O)NCCCOC(C)C)C1 (stereo not drawn)	HIF activator 31
